The nature of experiment [1]: qHTS assay to identify small molecule agonists of the estrogen receptor alpha (ER-alpha) signaling pathway in the presence of an antagonist - cell viability counter screen (AID 1259386).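 Further: series mostly up to about 92 µM; cells exposed to compounds for 22 h at 37 °C before the viability read; nearly all actives have a fitted effect of over 30% in size.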 The essentials: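 In this counter screen, compound effects on VM7Luc4E2 viability were tested in the presence of the antagonist ICI-182,780 at 10.0nM final. Compounds were dosed at 15 concentrations, exposure lasted 22hr, and the CellTiter-Fluor signal was read.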
A general note: In qHTS, concentration-response curves come from the screen itself.

Experiment [2] addresses Progesterone receptor (Homo sapiens) (UniProt P06401). The experiment is described as follows: qHTS assay to identify small molecule agonists of the progesterone receptor (PR) signaling pathway (AID 1346784; calls by dose curve; further: nearly all actives have a fitted effect of over 30% in size). In outline:
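Beta-lactamase reporter read-out: after 16 hr compound treatment at 37C and a further 2 hr at room temperature with LiveBLAzer B/G FRET substrate, fluorescence was measured in PR-UAS-bla HEK 293T cells grown in 2% charcoal-stripped serum.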

The target is the same in experiment [3]. The experiment is described as follows: qHTS assay to identify small molecule antagonists of the progesterone receptor (PR) signaling pathway (AID 1346795; active means well fitted inhibition curve with a large enough effect in the signal ratio in the repeat runs, not every such curve was filed as active; the % refers to the signal ratio). The essentials:
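Read-out is fluorescence from the LiveBLAzer B/G FRET substrate, cleaved by a UAS-controlled beta-lactamase in PR-UAS-bla HEK293T cells after 16 hr exposure to compound plus 1 nM promegestone (final), followed by 2 hr at room temperature.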

Experiment [4] can be described thus: qHTS assay to identify small molecule antagonists of the progesterone receptor (PR) signaling pathway - cell viability counter screen (AID 1346798).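 Further: HEK293T PR-UAS-bla cells stimulated with the agonist R5020; series mostly up to about 92 µM; nearly all actives have a fitted effect of over 50% in size.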 In outline:
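HEK293T PR-UAS-bla, 2% charcoal-stripped FBS; 4 hr pre-plate; cpd + R5020, 16 h 37C; LiveBLAzer read first; then CellTiter-Glo 30 min RT, luminescence.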

Experiment [5] is described as follows: qHTS assay to identify small molecule agonists of the progesterone receptor (PR) signaling pathway - cell viability counter screen (AID 1346799; calls by dose curve; further: nearly all actives have a fitted effect of over 45% in size). In outline: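 Luminescence from CellTiter-Glo, added after the beta-lactamase FRET read in the same wells, gave cytotoxicity in PR-UAS-bla HEK293T cells treated with compounds for 16 hr at 37C.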
Experiment [6] can be described thus: qHTS assay to identify small molecule antagonists of the TGF-beta/Smad signaling pathway - cell viability counter screen (AID 1346824). Further: nearly all actives have a fitted effect of over 50% in size. The essentials:
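SBE-bla HEK 293T cells, incubated overnight, then compound plus 0.25 ng/mL TGF-beta1 (stock added) for 5 hr at 37 C. Viability was read in the same wells by CellTiter-Glo luminescence after 30 min at room temperature.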

Experiment [7] can be described thus: qHTS assay to identify small molecule agonists of the TGF-beta/Smad signaling pathway - cell viability counter screen (AID 1346829). Further: top concentration of the series differs between compounds; nearly all actives have a fitted effect of over 45% in size. The essentials: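 Cytotoxicity counter screen: CellTiter-Glo luminescence (30 min, room temperature) measured in the SBE-bla HEK 293T reporter wells after 5 hr compound treatment at 37 C and the 2 hr substrate step.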
A short description of experiment [8]: qHTS assay to identify small molecule agonists of the TGF-beta/Smad signaling pathway (AID 1346859; active means well fitted activation curve with a large enough effect in the signal ratio in the repeat runs, not every such curve was filed as active; the % refers to the signal ratio; further: series mostly up to about 77 µM). In outline:
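SBE-bla HEK 293T, 4,000 cells/well, plated o/n; cpd in DMSO, 5 hr, 37 C/5% CO2; B/G FRET substrate 2 hr RT; ex 405, em 460/530 nm.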

For experiment [9], the target named is Thyrotropin-releasing hormone receptor (Homo sapiens) (UniProt P34981). Briefly: qHTS assay to identify small molecule antagonists of the thyrotropin-releasing hormone receptor (TRHR) signaling pathway (AID 1346877; active means well fitted inhibition curve with a large enough effect in the repeat runs, not every such curve was filed as active; further: series mostly up to about 51 µM). In outline:
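Kinetic fluorescence (3 min, 1 s resolution) following stimulation with TRH at 1 nM final; HEK293 cells bearing human TRHR; 5 min compound preincubation at RT; concentration-response over 15 points, triplicates.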

The nature of experiment [10]: Human pregnane X receptor (PXR) small molecule agonists, qHTS cell viability counter screen (AID 1346977). Further: nearly all actives have a fitted effect of over 50% in size. Further: potency means the concentration at half of the fitted maximal effect. The essentials: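 PXR-Luc HepG2, 2,000 cells/well, 5% charcoal-stripped FBS; 5hr settle; cpd 24hr, 37C/5% CO2; CellTiter-Fluor at 23hr, read 1hr later (fluorescence).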
The nature of experiment [11]: Caspase-3/7 induction in HepG2 cells by small molecules, qHTS assay (AID 1346978). Further: nearly all actives have a fitted effect of over 15% in size. The essentials:
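Wild-type HepG2 cells, 2,000/well, settled 5 hr at 37 C and 5% CO2, then compound-treated for 17 hr; caspase-3/7 activity read by luminescent Caspase-Glo 3/7 after 30 min at room temperature.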

The nature of experiment [12]: Caspase-3/7 induction in CHO-K1 cells by small molecules, qHTS cell viability counter screen (AID 1346979). Further: nearly all actives have a fitted effect of over 35% in size. In outline: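 Cells (CHO-K1, wild type) are plated at 1,500 per well and incubated 5hr. Test compounds in DMSO are then pinned in, followed by 16hr at 37C and 5% CO2. Viability is read by CellTiter-Fluor fluorescence after 1hr.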
Experiment [13] is described as follows: Caspase-3/7 induction in CHO-K1 cells by small molecules, qHTS assay (AID 1346980). Further: nearly all actives have a fitted effect of over 15% in size. The essentials: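 Wild-type CHO-K1 cells exposed to compounds for 17hr at 37 C, 5% CO2. Caspase-3/7 activity then measured by Caspase-Glo 3/7 luminescence after 30min at room temperature.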
Experiment [14] has as its target Nuclear receptor subfamily 1 group I member 2 (Homo sapiens) (UniProt O75469). The experiment is described as follows: Human pregnane X receptor (PXR) small molecule agonists, qHTS assay (AID 1346982). Further: nearly all actives have a fitted effect of over 35% in size. Further: potency means the concentration at half of the fitted maximal effect. In outline:
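Reporter HepG2 cells expressing PXR-Luc are cultured in charcoal-stripped FBS (5%), treated with compounds for 24 hr at 37 C, and assayed by ONE-Glo luminescence after 30 min at room temperature.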

The target in experiment [15] is Acetylcholinesterase (Homo sapiens) (UniProt P22303). Briefly: Acetylcholinesterase (AChE) small molecule antagonists: colormetric cell-based qHTS assay (AID 1347395; calls by dose curve; further: nearly all actives have a fitted effect of over 30% in size; further: potency means the concentration at half of the fitted maximal effect). The essentials: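 Colorimetric read-out: DTNB detects thiocholine released when cellular AChE in SH-SY5Y cells hydrolyses acetylthiocholine. Cells attached overnight, received compound for 30 min at 37 C, then substrate mix for 90 min at 37 C.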
Acetylcholinesterase (Homo sapiens), sequence (P22303 whole entry, looked up): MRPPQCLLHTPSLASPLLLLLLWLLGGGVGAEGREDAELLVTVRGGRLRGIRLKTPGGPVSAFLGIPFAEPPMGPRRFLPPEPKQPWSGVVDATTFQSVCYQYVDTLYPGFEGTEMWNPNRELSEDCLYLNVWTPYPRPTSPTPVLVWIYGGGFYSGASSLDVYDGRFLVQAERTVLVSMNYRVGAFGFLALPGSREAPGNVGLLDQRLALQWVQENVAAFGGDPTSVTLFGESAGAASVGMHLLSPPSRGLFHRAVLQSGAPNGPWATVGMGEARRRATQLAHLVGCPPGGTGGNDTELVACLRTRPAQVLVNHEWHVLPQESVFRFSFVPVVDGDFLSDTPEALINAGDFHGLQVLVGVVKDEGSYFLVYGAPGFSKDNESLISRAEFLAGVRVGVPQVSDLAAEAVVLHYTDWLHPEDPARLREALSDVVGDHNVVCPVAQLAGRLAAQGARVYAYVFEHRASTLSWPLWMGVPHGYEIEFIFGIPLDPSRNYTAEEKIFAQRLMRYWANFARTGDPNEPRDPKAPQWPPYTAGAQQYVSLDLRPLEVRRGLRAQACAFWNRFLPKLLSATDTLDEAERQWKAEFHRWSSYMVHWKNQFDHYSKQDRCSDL

Experiment [16] can be described thus: Caspase-3/7 induction in HepG2 cells by small molecules, qHTS cell viability counter screen (AID 1346981). Further: nearly all actives have a fitted effect of over 30% in size. Further: potency means the concentration at half of the fitted maximal effect. In outline: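 In this quantitative HTS counter screen, compounds delivered in DMSO were left on unmodified HepG2 cells for 16 hr at 37 C. Viability was then determined fluorometrically with CellTiter-Fluor, in parallel with caspase-3/7 induction in the same wells.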

Experiment [17] has as its target Nuclear receptor subfamily 1 group I member 2 (Rattus norvegicus) (UniProt Q9R1A7). The experiment is described as follows: Rat pregnane X receptor (rPXR) activation by small molecules, qHTS assay (AID 1346983). Further: nearly all actives have a fitted effect of over 20% in size. Particulars: rPXR luciferase reporter cells, One-Glo luminescence, 24 h; stronger effect = higher value. In outline: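 Cell-based rPXR activation assay: rPXR cells, 2,000 per well, rested 5hr at 37 C, then exposed to compounds in DMSO for 24 hr at 37 C. Luciferase activity read by One-Glo luminescence after 30 min at room temperature.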

Experiment [18] addresses Nuclear receptor subfamily 1 group I member 2 (Homo sapiens) (UniProt O75469). Briefly: CYP3A4 induction through human pregnane X receptor (PXR) by small molecules, qHTS assay (AID 1346984). Further: nearly all actives have a fitted effect of over 40% in size. In outline:
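Induction measured in HepG2-based DPX-2 cells co-expressing human PXR and a CYP3A4 promoter-driven luciferase. After a 24-hour compound exposure, cells received CYP3A4 luciferin substrate at 3uM final for 3 hours, and light output was then recorded.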

In experiment [19] the target is Thyrotropin-releasing hormone receptor (Homo sapiens) (UniProt P34981). The experiment is described as follows: qHTS assay to identify small molecule agonists of the thyrotropin-releasing hormone receptor (TRHR) signaling pathway (AID 1346891; calls by dose curve; further: series mostly up to about 58 µM). The essentials:
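Intracellular calcium rise, read as fluorescence every second for 3 min, served as the agonist signal in dye-loaded HEK293 cells expressing TRHR; each compound ran at 15 concentrations in triplicate.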

Experiment [20] has as its target Nuclear receptor subfamily 1 group I member 2 (Homo sapiens) (UniProt O75469). Briefly: Human pregnane X receptor (PXR) activation by small molecules, qHTS assay (AID 1346985). Further: nearly all actives have a fitted effect of over 40% in size. In outline:
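DPX-2 cells (HepG2 co-transfected with a PXR response element and a CYP3A4-promoter luciferase construct) were seeded at 2,000 per well, rested 5 hr at 37C, then exposed to DMSO-dissolved compounds for 24 hr. Activation was read as luciferase luminescence.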

Values without a mark were called inactive. Records with an inconclusive call do not appear. Active and inactive are the calls of the source. Unless noted, the call rests on the fitted dose curve; in most records, active means well fitted curve in the direction sought with a large enough effect in the repeat runs; inconclusive means weak or mixed curves; inactive means no such curve, though single readings can be large; an effect the other way counts as inactive or inconclusive.
On the % scale 0 is the no-effect control and ±100 the full control effect.

Thyrotropin-releasing hormone receptor (Homo sapiens), sequence (P34981 whole entry, looked up): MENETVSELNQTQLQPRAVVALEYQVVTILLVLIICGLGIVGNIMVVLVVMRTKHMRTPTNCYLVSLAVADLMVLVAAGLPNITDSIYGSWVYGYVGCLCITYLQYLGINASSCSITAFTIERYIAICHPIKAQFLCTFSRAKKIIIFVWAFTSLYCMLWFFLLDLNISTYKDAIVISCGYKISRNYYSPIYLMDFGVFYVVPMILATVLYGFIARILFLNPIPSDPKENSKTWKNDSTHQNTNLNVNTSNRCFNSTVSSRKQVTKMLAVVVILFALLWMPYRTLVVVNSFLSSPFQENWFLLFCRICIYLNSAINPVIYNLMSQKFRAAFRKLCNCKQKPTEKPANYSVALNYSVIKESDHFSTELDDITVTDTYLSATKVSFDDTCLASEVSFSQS
Nuclear receptor subfamily 1 group I member 2 (Homo sapiens), sequence (O75469 whole entry, looked up): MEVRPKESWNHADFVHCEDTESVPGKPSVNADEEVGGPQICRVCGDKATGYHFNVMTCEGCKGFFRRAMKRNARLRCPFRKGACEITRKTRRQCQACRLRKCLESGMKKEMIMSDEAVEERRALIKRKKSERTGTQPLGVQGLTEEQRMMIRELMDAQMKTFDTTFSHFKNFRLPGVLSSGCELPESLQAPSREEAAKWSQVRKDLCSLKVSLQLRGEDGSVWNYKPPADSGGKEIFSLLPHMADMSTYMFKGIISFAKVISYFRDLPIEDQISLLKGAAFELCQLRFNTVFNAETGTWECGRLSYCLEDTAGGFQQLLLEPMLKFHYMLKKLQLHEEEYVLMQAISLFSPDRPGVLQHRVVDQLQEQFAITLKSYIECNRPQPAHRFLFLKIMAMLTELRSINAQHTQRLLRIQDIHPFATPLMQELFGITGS
Progesterone receptor (Homo sapiens), sequence (P06401 whole entry, looked up): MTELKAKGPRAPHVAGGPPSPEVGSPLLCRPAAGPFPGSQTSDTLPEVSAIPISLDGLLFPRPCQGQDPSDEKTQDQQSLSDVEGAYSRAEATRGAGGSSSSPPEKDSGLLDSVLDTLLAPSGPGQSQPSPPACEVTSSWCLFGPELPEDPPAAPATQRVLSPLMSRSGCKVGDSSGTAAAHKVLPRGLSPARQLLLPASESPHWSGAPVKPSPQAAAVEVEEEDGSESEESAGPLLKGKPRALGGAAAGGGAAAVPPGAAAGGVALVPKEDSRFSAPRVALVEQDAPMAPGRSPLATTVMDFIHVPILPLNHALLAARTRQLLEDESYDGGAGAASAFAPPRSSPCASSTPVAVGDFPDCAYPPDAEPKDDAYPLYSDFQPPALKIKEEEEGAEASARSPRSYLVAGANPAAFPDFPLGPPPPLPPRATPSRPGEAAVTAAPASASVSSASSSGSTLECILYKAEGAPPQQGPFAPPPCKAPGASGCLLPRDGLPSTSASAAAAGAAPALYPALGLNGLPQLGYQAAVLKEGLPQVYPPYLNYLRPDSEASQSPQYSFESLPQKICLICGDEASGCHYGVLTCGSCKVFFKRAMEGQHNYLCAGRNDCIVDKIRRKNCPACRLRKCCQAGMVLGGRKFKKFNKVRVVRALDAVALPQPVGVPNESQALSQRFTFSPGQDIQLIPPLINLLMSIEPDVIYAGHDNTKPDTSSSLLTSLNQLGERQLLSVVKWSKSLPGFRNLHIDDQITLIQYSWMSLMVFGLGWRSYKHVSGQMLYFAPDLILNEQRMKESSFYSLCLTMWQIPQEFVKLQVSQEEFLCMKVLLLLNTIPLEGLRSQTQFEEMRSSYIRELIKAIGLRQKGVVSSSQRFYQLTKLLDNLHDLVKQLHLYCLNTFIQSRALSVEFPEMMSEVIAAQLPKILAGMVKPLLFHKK
Nuclear receptor subfamily 1 group I member 2 (Rattus norvegicus), sequence (Q9R1A7 whole entry, looked up): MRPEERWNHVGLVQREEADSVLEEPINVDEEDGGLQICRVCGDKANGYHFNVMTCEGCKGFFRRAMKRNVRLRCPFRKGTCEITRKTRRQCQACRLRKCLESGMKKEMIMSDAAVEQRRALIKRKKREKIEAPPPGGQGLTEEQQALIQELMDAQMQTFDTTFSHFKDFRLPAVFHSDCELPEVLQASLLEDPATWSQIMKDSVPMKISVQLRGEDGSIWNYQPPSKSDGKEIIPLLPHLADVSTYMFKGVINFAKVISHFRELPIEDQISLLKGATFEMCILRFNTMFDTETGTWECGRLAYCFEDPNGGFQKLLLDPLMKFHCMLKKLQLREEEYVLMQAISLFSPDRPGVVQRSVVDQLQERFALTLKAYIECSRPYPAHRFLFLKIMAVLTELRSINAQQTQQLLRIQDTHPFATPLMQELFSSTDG

Turning to `Cc1nc(N(C)C)nc(OC(=O)N(C)C)c1C`, the Potency result in experiment [1], in experiment [2], in experiment [3], in experiment [4], in experiment [5] and in [6] was “inactive” in each case. In addition, the Potency result in [7], in [9], in experiment [10], in experiment [11], in experiment [12] and in experiment [13] was “inactive” in each case. Also, the Potency result in [14] was “inactive”. Besides, in [8], the outcome was inactive. For the same molecule, the Potency in experiment [15] was 11.2 µM (active).

As for `CCOC(=O)c1cncn1C(C)c1ccccc1` (centres undefined), the Potency result in experiment [1], in [2], in [3], in experiment [4], in experiment [5] and in experiment [10] was “inactive” in each case. The Potency result in experiment [11], in experiment [12], in experiment [13], in [16] and in [15] was “inactive” in each case. Also, the result in experiment [8] and in [18] was inactive. Further, the Potency in experiment [14] is 26.6 µM (active). Besides, in experiment [17], the max activation was 0.791%.

Take `Clc1ccccc1`: the Potency entry in experiment [1], in experiment [2], in [3], in [4], in experiment [5] and in [6] was “inactive” throughout. Further, the Potency result in experiment [9], in [11], in experiment [13] and in experiment [15] was “inactive” throughout. Also, the molecule was classed as inactive in [8] and in experiment [19]. Moreover, the Potency is 26.9 µM (active) in [10], 26.9 µM (active) in [16] and 24 µM (active) in experiment [14].

For the molecule `Cc1ccc2c(C)cccc2c1`, the Potency result in [1], in experiment [2], in [3], in experiment [4], in [5] and in [6] was “inactive” each time. For the same molecule, the Potency result in [7], in experiment [9], in experiment [10], in experiment [11], in experiment [12] and in [13] was “inactive” throughout. Moreover, the Potency entry in experiment [16], in experiment [14] and in experiment [15] was “inactive” each time. Besides, the call in experiment [19] was inactive.

Turning to `CC[N+]1(CCOC(=O)C(O)(c2ccccc2)c2ccccc2)CCCCC1`, the Potency entry in experiment [1], in experiment [2], in [3], in [4], in experiment [5] and in [6] was “inactive” each time. The Potency entry in [7], in experiment [10], in experiment [11], in experiment [12], in experiment [14] and in experiment [20] was “inactive” in each case. Besides, the Potency entry in experiment [15] is “inactive”. In addition, in experiment [17], the max activation is 0.456%. Also, the result in experiment [18] was inactive.

As to `O=C(O)C(O)C(O)C(=O)O` (centres undefined), the Potency entry in experiment [1], in experiment [2], in [3], in [4], in [5] and in experiment [6] was “inactive” each time. The Potency result in experiment [7], in [9], in experiment [10], in [11], in [13] and in experiment [16] was “inactive” each time. In addition, the Potency entry in [15] is “inactive”. Besides, the result in [8] and in experiment [19] was inactive.

As for `CCOP(=O)(SC(C)CC)N1CCSC1=O` (centres undefined), the Potency result in experiment [1], in experiment [2], in experiment [3], in experiment [4], in [5] and in experiment [7] was “inactive” in each case. The Potency entry in [9], in experiment [10], in [11], in [12], in [13] and in experiment [16] was “inactive” in each case. Besides, in [15], the Potency entry was “inactive”. In addition, the molecule was called inactive in experiment [8] and in experiment [19].

Turning to `O=[N+]([O-])c1cc(Cl)c(Cl)cc1Cl`, the Potency result in experiment [1], in [2], in experiment [3], in [4], in [5] and in experiment [6] was “inactive” throughout. In addition, the Potency result in experiment [7], in [10], in experiment [11], in [12], in [16] and in experiment [14] was “inactive” each time. In experiment [15], the Potency entry was “inactive”.

These data come from PubChem BioAssay (Tox21).
